Out of some 65,000 compounds screened, about 1,200 (1.8%) were called active. This is one part of a sample in which actives are shown more often than they occur. Unmarked numbers belong to inactive results. No stated cut-off is given here; in the data, active means inhibition above about 50%; inactive means the rest.
Biological target: Gag-Pol polyprotein (Human immunodeficiency virus type 1 group M subtype B (isolate HXB2)) (UniProt P04585)
Assay: HIV-1 RT RNase H inhibitors, primary screen, biochemical, fluorescence (AID 565)
Settings: RT-RNase H RNA/DNA duplex cleavage, at 10 µM, active compounds read high

SMILES	inhibition
Cc1ccccc1NC(=O)Cc1nnc(SCC(=O)N2CCN(c3ccccc3)CC2)n1C	1.53%
CC(C)C1N=C2c3ccccc3N=C(SCC(=O)c3ccc(O)c(O)c3)N2C1=O (stereo not given)	96.1% (active)
O=C(O)CCC(=O)N(Cc1cccs1)Cc1cccs1	4.03%
Cc1ccc2c(c1)N(CCCC(=O)NCc1cccnc1)C(=O)CO2	-14.5%
c1ccc(CSc2nnc(-c3ccco3)n2Cc2ccccc2)cc1	-24.3%
CCC(=NC1CC(C)(C)NC(C)(C)C1)C1=C(O)CC(C)(C)CC1=O	-6.23%
O=C(Nn1cc(C(=O)N2CCN(c3ccccc3F)CC2)c2ccccc2c1=O)c1cnccn1	-2.41%
CCN(CC)S(=O)(=O)c1ccc2nc(COC(=O)c3n[nH]c4ccccc34)[nH]c2c1	55.6% (active)
CN(C)c1cc(N)c2ccccc2n1 (tested in a mixture with another compound)	-10%
O=C(Nc1ccc(Oc2ccccc2)cc1)c1ccco1	-7.33%
c1ccc(Nc2nc(-c3ccncc3)cs2)nc1	-13.7%
COc1ccccc1NC(=O)CSc1nc2sc(C)c(C)c2c(=O)n1Cc1ccco1	9.92%
CC(=O)Nc1cccc2c1[n+]([O-])c(C)c(C)[n+]2[O-]	-5.6%
Oc1ccc2nc(Cc3ccccc3)[nH]c2c1	-7.13%
CCOC(=O)c1c(NC(=O)c2ccc(Br)o2)sc2c1CCCC2	-13%
N#Cc1c(NC(=O)CCCN2C(=O)c3ccccc3C2=O)oc(-c2ccccc2)c1-c1ccccc1	19%
O=C(CN1C(=O)CSc2ncccc21)N1CCOCC1	-4.9%
c1ccc2c(c1)OCC(CNc1ncnc3nc[nH]c13)O2 (stereo not given)	-8.18%
FC(F)(F)c1cc(-c2ccco2)nc(N2CCOCC2)n1	-9.98%
CCOC(=O)CSc1nc2c(c(=O)n(C)c(=O)n2C)n1Cc1ccccc1F	-12.1%
Cc1cccc(N=C2NC(=O)CS2)c1C	-0.31%
CCCCn1c(SCc2ncc(-c3ccccc3)o2)nc2cc(S(N)(=O)=O)ccc21	-15.2%
Cc1ccc(OCCCC(=O)N2CCOCC2)c(C)c1	-20.5%
CCN(CC)c1ccc2oc(=O)c(C)nc2c1	68.2% (active)

SMILES	inhibition
O=c1cc(-c2ccccc2)nc(N2CCCCC2)[nH]1	-11.7%
CCOC(=O)N1CCN(CC(=O)c2c(C)[nH]c3ccccc23)CC1	-4.83%
CCc1c(C)[nH]c(=S)c(C#N)c1C	84.3% (active)
O=C(NCc1ccccn1)c1ccc2nc(-c3ccco3)c(-c3ccco3)nc2c1	87.7% (active)
CC1CCCN(C(=O)Cn2c(=O)oc3ccccc32)C1 (stereo not given)	7.78%
CCN(CC)CCN1C(=O)C(=O)/C(=C(/O)c2ccc(OC)c(OC)c2)C1c1ccccn1 (stereo not given)	5.17%
C[C@H](NC(=O)OC(C)(C)C)c1nnc(SCC(N)=O)o1	-8.59%
O=C(c1ccc2c(c1)OCO2)N1CCNc2ccccc2C1	-5.92%
COc1ccc(CCn2c(=N)c(C(=O)NCc3ccco3)cc3c(=O)n4cccc(C)c4nc32)cc1	64.2% (active)
N#Cc1ccccc1-n1c(N)c(C(=O)N2CCCC2)sc1=S	68% (active)
CCN(CC)P(=O)(/C(Cl)=C\Nc1c(C)n(C)n(-c2ccccc2)c1=O)N(CC)CC	-5.1%
CC(Oc1ccc(Cl)cc1)C(=O)Nc1ncccn1 (stereo not given)	-1.55%
Cc1nnc(NC(=O)CCC(=O)N2CCC(C)CC2)s1	-0.8%
COc1ccc(OCCCC(=O)Nc2nnc(C3CCCO3)s2)cc1 (stereo not given)	8.11%
Fc1ccc(-c2nnc3sc(-c4ccc5c(c4)OCO5)nn23)cc1	66.3% (active)
CCOc1ccc2[nH]c(=O)c(CN(CCCO)C(C)=O)cc2c1	84.7% (active)
CCOC(=O)c1c(NC(=O)c2cccs2)sc(C)c1C	-2.71%
CCn1c(=N)c(S(=O)(=O)c2ccc(F)cc2)cc2c(=O)n3ccccc3nc21	2.52%
O=C(c1ccccc1-c1ccccc1)N1CCOCC1	4.44%
CCCCCOC(=O)NCCOC(=O)Nc1ccc(C(=O)OCC)cc1	-14%
CCN(C(=O)CSc1ncn[nH]1)c1cccc2ccccc12	-10.7%
CCCc1nc2ccccc2c(=O)n1NC(=O)c1c(O)c2ccccc2[nH]c1=O	-19.6%
COc1ccc(NC(=O)c2ccc(OC)cc2)cc1	2.87%
CCOC(=O)Cn1c(CN(Cc2ccccc2)Cc2ccccc2)nc2c1c(=O)[nH]c(=O)n2C	-4.21%

SMILES	inhibition
N#Cc1cccc(CSc2nnc(CCCO)n2-c2ccccc2)c1	-5.32%
CCC(=O)N(Cc1cc2cc(OC)ccc2[nH]c1=O)c1ccccc1C	-2.05%
Cc1cccc(NC(=O)C2CCCN2S(=O)(=O)c2ccc(F)cc2)c1C (stereo not given)	-5.03%
CC(=O)CCS(=O)(=O)c1ccc(C)c(C)c1	-10.6%
CCn1c(=O)cc(O)c2ccccc21	-0.16%
COc1ccc(-c2n[nH]c(C)c2-c2ccc(OC)c(OC)c2)c(O)c1	3.91%
CCOC(=O)c1sc(NC(=O)C(CC)Sc2nccn2C)nc1C (stereo not given)	7.42%
COC(=O)C1=C(C)NC(=O)NC1/C=C/c1ccccc1 (stereo not given)	-63.7%
COCCNC(=S)c1ccc(OC)cc1	88.3% (active)
O=c1c2ccccc2nnn1CSc1nc2sc3c(c2c(=O)n1CC1CCCO1)CCC3 (stereo not given)	-3.16%
COCCCNC(=O)Cn1cc(C(=O)C2CC2)c2ccccc21	-5.05%
COc1ccc(COC(=O)c2n[nH]c3ccccc23)cc1F	-42.8%
Cc1cc(C)nc(SCc2nnc(SCC(=O)Nc3ncc(C)s3)n2Cc2ccco2)n1	-40.5%
Cc1nnc2sc(-c3ccco3)nn12	4.12%
COC(=O)c1cccc(NC(=O)CSc2nc(C)cc(=O)[nH]2)c1	-4.06%
CCOC(=O)C1CCN(Cc2coc3ccc(Cl)cc3c2=O)CC1	2.73%
O=P(O)(CN1CCCCC1)CN1CCCCC1	-5.45%
CCC(=O)NC(=Nc1nc2ccccc2s1)NC(=O)CC	-21.2%
CCCc1nc2ccccc2c(=O)n1/N=C/c1ccc(O)c(O)c1	88.4% (active)
CCCc1nnc(NC(=O)CN2C(=O)c3ccccc3S2(=O)=O)s1	89.7% (active)
CCOC(=O)c1c(-n2cnnn2)sc(C)c1C	70.4% (active)
CCCC(NS(=O)(=O)c1ccc(OC)cc1)C(=O)O (stereo not given)	-5.87%
COc1ccc(OCC(=O)N2CCOCC2)cc1	-8.89%
Cc1noc(C)c1CSc1nc2cc(S(=O)(=O)N3CCOCC3)ccc2o1	86.2% (active)

SMILES	inhibition
Cc1nn(-c2ccccc2)c(C)c1C(=O)OCC(=O)NC(=O)NC1CCCCC1	7.28%
CC1=C(C(=O)Nc2ccccc2)C(c2cccs2)C(C#N)=C(SCC#N)N1 (stereo not given)	55.5% (active)
Cn1nnc(NC(=O)CSc2ncn[nH]2)n1	-0.52%
O=C(Nc1cc(N2CCOCC2)ncn1)NC1(C(F)(F)F)Oc2ccc(Cl)cc2O1 (stereo not given)	62.3% (active)
COc1ccc(N2CCN(C(=O)CSc3ncnc4c3cnn4-c3ccc(OC)cc3)CC2)cc1	54.2% (active)
CCCc1[nH]nc2c1C(C1CC=CCC1)C(C#N)=C(N)O2 (stereo not given)	-53.6%
N#CCSc1nc2ccccc2c(=O)n1-c1ccccc1	-15%
COc1ccc(OC)c(Nc2nc(-c3ccc(O)c(O)c3)cs2)c1	71.9% (active)
Cc1nc2nc(CSc3nc4ccccc4s3)cc(=O)n2[nH]1	4.18%
CCOC(=O)c1ccc(CS(=O)c2ccc(Cl)cc2)o1 (stereo not given)	-8.12%
CCOc1cc(S(=O)(=O)NCc2ccc3c(c2)OCO3)ccc1F	-4.32%
COc1ccc(Cc2nnc(NS(=O)(=O)Cc3ccccc3)s2)cc1	1.94%
O=C(Nc1nc(-c2ccc3c(c2)OCO3)cs1)c1ccncc1	-9.11%
COc1c(C)cccc1C(=O)Nc1cc(Cl)ccc1N1CCOCC1	-7.75%
CN1CCc2c(sc3c2c(NCc2ccco2)nc2nnnn23)C1	1.26%
Cc1ccc(Nc2nc(CSc3nnnn3-c3ccccc3)cc(=O)[nH]2)cc1	2.45%
Cc1cccc(-n2c(C)nc3cc(C(=O)N4CCC5(CC4)OCCO5)ccc32)c1	3.01%
CCOc1cc(C(=S)N2CCOCC2)ccc1O	91.2% (active)
O=C(Nc1ccc2c(c1)OCCO2)C1CCCN(c2ncccn2)C1 (stereo not given)	7.08%
N#Cc1ccc(COC(=O)Cn2nnc(-c3ccccc3)n2)cc1	-12.9%
c1ccc(-n2ncc3c2ncn2c(C4CCCCC4)nnc32)cc1	-1.63%
CCOC(=O)c1c(C)c(C(=O)NCCc2ccc(S(N)(=O)=O)cc2)c(C)n1CC	-6.32%
CSCCC(Nc1nc2ccccc2s1)C(=O)O (stereo not given)	-3.78%

— PubChem BioAssay AID565 (University of Pittsburgh Molecular Library Screening Center, 2006)
